Compounds without any hit were thinned out: in the full panel of roughly 83,000, 20% have a hit.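 48-hour exposure, single concentration, 96-well plates; percent growth endpoint where 0 means no net growth. Active: below 10.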 Active and inactive are the calls of the source.
Experiments:
Test in all cases: NCI-60 one-dose screen, 48 h (100 = growth as untreated, 0 = no growth, -100 = all killed)
HCT-15 colon = conditions: 10 µM unless noted
HT29 colon = conditions: 10 µM unless noted
SNB-75 CNS = conditions: 10 µM unless noted
SNB-19 CNS = conditions: 10 µM unless noted
U251 CNS = conditions: 10 µM unless noted
PC-3 prostate = conditions: 10 µM unless noted
SK-MEL-5 melanoma = conditions: 10 µM unless noted
UACC-62 melanoma = conditions: 10 µM unless noted
LOX IMVI melanoma = conditions: 10 µM
SK-MEL-28 melanoma = conditions: 10 µM unless noted
SK-MEL-2 melanoma = conditions: 10 µM unless noted
EKVX NSCLC = conditions: 10 µM unless noted
SN12C renal = conditions: 10 µM unless noted
UO-31 renal = conditions: 10 µM unless noted
TK-10 renal = conditions: 10 µM unless noted
ACHN renal = conditions: 10 µM unless noted
CAKI-1 renal = conditions: 10 µM unless noted
A498 renal = conditions: 10 µM unless noted
CCRF-CEM leukemia = conditions: 10 µM unless noted
MOLT-4 leukemia = conditions: 10 µM unless noted

| SMILES | growth (HCT-15 colon) | growth (HT29 colon) | growth (SNB-75 CNS) | growth (SNB-19 CNS) | growth (U251 CNS) | growth (PC-3 prostate) | growth (SK-MEL-5 melanoma) | growth (UACC-62 melanoma) | growth (LOX IMVI melanoma) | growth (SK-MEL-28 melanoma) | growth (SK-MEL-2 melanoma) | growth (EKVX NSCLC) | growth (SN12C renal) | growth (UO-31 renal) | growth (TK-10 renal) | growth (ACHN renal) | growth (CAKI-1 renal) | growth (A498 renal) | growth (CCRF-CEM leukemia) | growth (MOLT-4 leukemia) |
| --- | --- | --- | --- | --- | --- | --- | --- | --- | --- | --- | --- | --- | --- | --- | --- | --- | --- | --- | --- | --- |
| Cc1ccc(S(=O)(=O)c2nc(S(=O)(=O)c3ccc(C)cc3)c(N3CCC(O)CC3)s2)cc1 | 22.9% (inactive) | 77.8% (inactive) | 97.5% (inactive) | 68.3% (inactive) | 57.7% (inactive) | 56.8% (inactive) | 78.1% (inactive) | 42% (inactive) | 50.5% (inactive) | 81.9% (inactive) | 66.6% (inactive) | 63.1% (inactive) | 74% (inactive) | 73.7% (inactive) | 129% (inactive) | 97.8% (inactive) | 69.2% (inactive) | 86.1% (inactive) | 23.8% (inactive) | 38% (inactive) |
| CCOC(=O)C(N=Nc1ccc(S(=O)(=O)N=C(N)N)cc1)C(C)=O (stereo not given) | 108% (inactive) | 107% (inactive) | 74.3% (inactive) | 101% (inactive) | 98.6% (inactive) | 98.5% (inactive) | 102% (inactive) | 99.2% (inactive) | 109% (inactive) | 109% (inactive) | 119% (inactive) | 111% (inactive) | 101% (inactive) | 97.6% (inactive) | 88.6% (inactive) | 98.2% (inactive) | 96.3% (inactive) | 102% (inactive) | 101% (inactive) | 110% (inactive) |
| O=C(NN1C(=O)/C(=C/C=C/c2ccc([N+](=O)[O-])o2)SC1=S)c1cccc(O)c1 | -65.1% (active) | -67.2% (active) | -71.3% (active) | -96.5% (active) | -96.2% (active) | -40.2% (active) | -100% (active) | -97.4% (active) | -93.5% (active) | -100% (active) | -88.2% (active) | -96.8% (active) | -99.8% (active) | -98.6% (active) | -96.3% (active) | -100% (active) | -100% (active) | 2.42% (active) | 0.334% (active) | 2.92% (active) |
| Nc1nc(-c2ccccc2)c(N=Nc2ccc(Cl)cc2[N+](=O)[O-])s1 | 94.4% (inactive) | 100% (inactive) | 80.1% (inactive) | 89.2% (inactive) | 92.4% (inactive) | 87.1% (inactive) | 98.8% (inactive) | 77.3% (inactive) | 88.2% (inactive) | 107% (inactive) | 90.4% (inactive) | 76.8% (inactive) | 96% (inactive) | 65.2% (inactive) | 169% (inactive) | 101% (inactive) | 82.5% (inactive) | 92% (inactive) | 101% (inactive) | 100% (inactive) |
| COC(=O)/C=C/c1cccc2c1C(=O)NC(C)(c1cc3cc4ccccc4cc3oc1=O)N2 (stereo not given) | 54.6% (inactive) | 32.9% (inactive) | 61.8% (inactive) | 49.7% (inactive) | 43.8% (inactive) | 38.9% (inactive) | 79.5% (inactive) | 49.2% (inactive) | 6.32% (active) | 58% (inactive) | 79.4% (inactive) | 67.5% (inactive) | 35.1% (inactive) | 65.4% (inactive) | 99.7% (inactive) | 40.1% (inactive) | 61.9% (inactive) | 90.6% (inactive) | 53% (inactive) | 58.7% (inactive) |
| Cn1cc(-c2nc(N)nnc2-c2c[nH]c3ccc(Br)cc23)c2cc(Br)cnc21 | 3.67% (active) | -31.5% (active) | -0.672% (active) | 33.9% (inactive) | 8.22% (active) | 3.39% (active) | -63.5% (active) | 8.26% (active) | 17.3% (inactive) | 27.1% (inactive) | 13.1% (inactive) | 30.4% (inactive) | 11.3% (inactive) | 10.4% (inactive) | 47.4% (inactive) | 6.39% (active) | -8.15% (active) | -14.3% (active) | 0.493% (active) | -2.69% (active) |
| Nc1nnc(-c2c[nH]c3ccc(Br)cc23)c(-c2c[nH]c3ncc(Br)cc23)n1 | 26.9% (inactive) | 43.6% (inactive) | 50.2% (inactive) | 47% (inactive) | 41.8% (inactive) | 29.1% (inactive) | 44.2% (inactive) | 25.3% (inactive) | 31.8% (inactive) | 37.5% (inactive) | -33.2% (active) | 46.6% (inactive) | 46.5% (inactive) | 42.1% (inactive) | 33.1% (inactive) | 29.6% (inactive) | 21% (inactive) | 17.6% (inactive) | 13.4% (inactive) | 2.51% (active) |
| COc1ccc2[nH]cc(-c3cc(N)n4nc(-c5cn(C)c6ccccc56)cc4n3)c2c1 | -83.4% (active) | -73.7% (active) | -52.4% (active) | -48.4% (active) | -85.3% (active) | -67.6% (active) | -96.3% (active) | -76.5% (active) | -67.9% (active) | -92.9% (active) | -96% (active) | -82.8% (active) | -73.2% (active) | -93.7% (active) | -95.3% (active) | -100% (active) | -96% (active) | -80.6% (active) | -39.3% (active) | -41.4% (active) |
| Cc1ccc(S(=O)(=O)c2nc(S(=O)(=O)c3ccc(C)cc3)c(N3CCN(C)CC3)s2)cc1 | 24.6% (inactive) | 56% (inactive) | 91.3% (inactive) | 85.7% (inactive) | 52.9% (inactive) | 78.8% (inactive) | 63.2% (inactive) | 48% (inactive) | 30.4% (inactive) | 68.8% (inactive) | 49.4% (inactive) | 63.4% (inactive) | 46.3% (inactive) | 69.5% (inactive) | 125% (inactive) | 71.6% (inactive) | 60.9% (inactive) | 83.5% (inactive) | 19.7% (inactive) | 30% (inactive) |
| CN(C)c1nc(NCCNS(=O)(=O)c2ccc(C(=O)/C=C/c3ccc(F)cc3)cc2)nc(Nc2ccc(F)cc2)n1 | -91.7% (active) | -100% (active) | -16.4% (active) | -74.8% (active) | -100% (active) | -75.2% (active) | -99.6% (active) | -97.1% (active) | -100% (active) | -100% (active) | -90.2% (active) | -49% (active) | -99.8% (active) | -49.1% (active) | -41.4% (active) | -81.2% (active) | -51.9% (active) | 9.88% (active) | 4.06% (active) | -17.2% (active) |
| Cn1cc(-c2cc3nc(-c4c[nH]c5ccc(Br)cc45)cc(N)n3n2)c2ccccc21 | -85.2% (active) | -83.1% (active) | -64.5% (active) | -68.1% (active) | -89.9% (active) | -77.3% (active) | -77.8% (active) | -70.3% (active) | -85.1% (active) | -96.6% (active) | -86.5% (active) | -79.4% (active) | -73% (active) | -97.7% (active) | -90.3% (active) | -98.4% (active) | -87.8% (active) | -25% (active) | -19.6% (active) | -33.8% (active) |
| COc1cc(C2CC(c3ccc(S(=O)(=O)NCCNc4nc(Nc5ccc(F)cc5)nc(N(C)C)n4)cc3)=Nc3c(N)nc(N)nc3N2)cc(OC)c1OC (stereo not given) | 92.5% (inactive) | 96.5% (inactive) | 82.8% (inactive) | 67.5% (inactive) | 69.6% (inactive) | 86.3% (inactive) | 64.2% (inactive) | 76.4% (inactive) | 66.9% (inactive) | 88.1% (inactive) | 90.8% (inactive) | 87.3% (inactive) | 83.9% (inactive) | 86.1% (inactive) | 95.4% (inactive) | 96.8% (inactive) | 90.4% (inactive) | 86.8% (inactive) | 33.8% (inactive) | 34.4% (inactive) |
| Cc1cccc(-c2nc(Nc3ccc(C)c(S(N)(=O)=O)c3)c3ccccc3n2)c1 | -19.4% (active) | 18% (inactive) | 91.5% (inactive) | 32.5% (inactive) | 29.4% (inactive) | 15.7% (inactive) | 29.5% (inactive) | 43% (inactive) | -34.7% (active) | 38.9% (inactive) | 52.2% (inactive) | 22.7% (inactive) | 29.8% (inactive) | 25.2% (inactive) | 60.1% (inactive) | 15.3% (inactive) | 24% (inactive) | 52.8% (inactive) | 17.7% (inactive) | 16.8% (inactive) |
| COc1c(F)ccc(C(=O)Nc2ccc3nc(NC(=O)C4CCCN(S(=O)(=O)C5CC5)C4)sc3c2)c1F (stereo not given) | 34% (inactive) | 44.1% (inactive) | 56.3% (inactive) | 63.5% (inactive) | 47.6% (inactive) | 39.1% (inactive) | -43.8% (active) | 44.7% (inactive) | 24.5% (inactive) | 56.2% (inactive) | 54.9% (inactive) | 31.5% (inactive) | 65% (inactive) | 43.1% (inactive) | 74.5% (inactive) | 47% (inactive) | 46.6% (inactive) | 76% (inactive) | 18% (inactive) | 3.08% (active) |
